# Screens from PubChem BioAssay.
# Shown are actives, neighbours in structure and some others; about 12% of the full set was active somewhere.
# CHX counter – counter-screen hit for Shiga toxin inhibitors, cycloheximide. AID 2314. cell reporter, cycloheximide protein synthesis inhibition counterscreen. max response, %. actives 12% (n = 300,000); in the data active means max response mostly above about 13%, no sharp cut-off; inactive means mostly below about 14%; further: read at 38.3 µM for the half of the compounds with a filed dose
# Lassa entry inh – blocks Lassa virus binding to or entry into cells | Potency, µM (titrated, usually from 37.9 µM), most hits filed as inhibitors | Lassa virus pseudotype entry inhibition, cell reporter | actives 1.2% (n = 300,000); calls by dose curve; tested in HEK293 cells; further: nearly all actives have a fitted effect of over 50% in size
# MARV entry inh – inhibitors of Marburg virus binding or cell entry; Potency, µM (doses to about 37.8 µM), most hits filed as inhibitors; Marburg virus pseudotyped entry inhibition, cell reporter; actives 1.8% (n = 300,000); AID 540276; calls by dose curve; tested in HEK293 cells
# Shiga inhibitor – Shiga toxin inhibition; actives 9.2% (n = 290,000); inhibition, % at 38.7 µM; Vero cells, Shiga toxin protein synthesis inhibition reporter; in the data active means inhibition mostly above about 28%, no sharp cut-off; inactive means mostly below about 43%
# A number is an active result; 0 = inactive; ? = inconclusive; - = not tested or not shown; ! = not active in a repeat.
SMILES,CHX counter,Lassa entry inh,MARV entry inh,Shiga inhibitor
CN1CCCC(OC(=O)c2ccc3c(c2)OCCO3)C1 (centres undefined),13.3,0,?,0
Cc1ccc(CSc2nnc(-n3c(=O)c(C#N)cc4c(=O)n5cc(C)ccc5nc43)s2)cc1,-,0,0,-
COC(=O)CNC(=O)c1cccc(-c2ccc(OC)cc2)c1,35.7,0,0,80.1
c1ccc(-c2ccccn2)nc1,0,?,0,0
Cc1ccc(C)c(C(=O)CN2Cc3ccccc3C2=O)c1,22.1,?,0,65.1
O=C1NCCC/C1=N\Nc1ccc(Br)cc1,8.2,0,?,0
CCCC(=O)Nc1nnc(S(=O)(=O)N(C)Cc2ccc(Cl)cc2)s1,-,0,-,-
CCOc1ccc(CNC(=O)c2ccccc2NC(=O)c2nsc3ccccc23)cc1,-,0,-,-
CCCS(=O)(=O)N1CCC(C(=O)NCCC(C)C)CC1,0,0,0,0
CCCc1cc(=O)c2ccc(OC/C(C)=N/O)cc2o1,0,-,-,0
COc1ccc([C@]23Cc4ccccc4[C@H](O2)C2=C(CC(C)(C)CC2=O)O3)cc1,-,-,0,-
C=CCOc1c(CNc2ccc(C(=O)O)cc2)cccc1OC,0,0,0,0
O=c1c(/C=N/N2CCOCC2)c(O)n(-c2ccccc2)c(=S)n1-c1ccccc1,17,0,?,0
CCOC(=O)c1sc(-c2ccc(F)cc2)cc1N,45.7,0,?,125.1
CCCc1cc(C(=O)Nc2cccnc2Cl)no1,55,0,?,59
O=C(Nc1nc(-c2ccccc2)ns1)c1ccc(Cl)cc1,-,0,-,-
O=C(CCl)Nc1ccccc1Sc1ccc(Cl)cc1,0,?,23.1µM,0
C/C(=C\C(=O)c1cccnc1)Nc1ccc(O)cc1,27.6,0,0,26.2
CCn1c(SCC(=O)NC(=O)Nc2ccc3c(c2)OCCO3)nnc1-c1cccs1,18.0,0,0,0
c1ccc(CSc2nnc(-c3ccco3)o2)cc1,49,0,0,109
COc1ccc(C)cc1NC(=O)N1CCC(CO)(CC2CCCCO2)CC1 (centres undefined),0,0,0,0
O=C(c1cccnc1)N1CCc2ccccc21,0,0,0,0
O=C(O)C1=C(O)CCCC1,-,-,0,-
COC(c1ccccc1)c1nnc(CCC(=O)N(C)Cc2cccc(-n3cccn3)c2)o1 (centres undefined),33.1,-,-,106.9
Cc1cc(C)nc(Nc2nc3ccccc3[nH]2)n1,28.7,?,?,90.0
SMILES,CHX counter,Lassa entry inh,MARV entry inh,Shiga inhibitor
COc1ccc(CC(=O)Nc2nnc(SCC(=O)NCc3ccco3)s2)cc1OC,0,0,?,0
Cc1cccc(NC(=O)C2CCC(CNS(=O)(=O)c3ccc(Br)s3)CC2)c1 (centres undefined),-,0,?,-
CC(=O)c1ccc(N2CCN(S(=O)(=O)c3c(C)nc4sc(C)cn4c3=O)CC2)cc1,-,0,-,-
S=C(Nc1ccccc1)N1CCc2ccccc21,14,-,-,-
N#CC(C#N)=Cc1ccc(N2CCCC2)cc1,28,?,0,0
N#CCC(=N)N1CCN(c2ccccc2)CC1,0,0,?,53.0
CCCN1C[C@H](CSC)C[C@@H]2c3cccc4[nH]cc(c34)C[C@H]21,0,?,?,0
CCOc1ccc(NC(=O)CCC(=O)NNC(=O)COc2ccc(C)cc2)cc1,0,0,0,0
Nc1ccccc1C(=O)N1CCc2ccccc21,25.9,-,-,68.8
CCCCC(=O)NC1(C(F)(F)F)NC(=O)N(C)C1=O (centres undefined),0,-,-,0
Cc1ccc(CNC(=O)CN(C)S(=O)(=O)c2ccc3c(c2)n(C)c(=O)c(=O)n3C)cc1,0,-,-,0
Cc1ccnc(N2C(=O)c3ccccc3C2Nc2cccc(C)c2C)c1 (centres undefined),15,-,-,28
Cc1ccccc1NC(=O)c1ccc2c(c1)CCN2S(C)(=O)=O,0,?,0,0
O=C(O)C1CC(=O)N(CCc2c[nH]c3ccccc23)C1 (centres undefined),0,0,0,0
CC(NC(=O)CN(c1ccc(Cl)cc1)S(C)(=O)=O)c1ccccc1 (centres undefined),0,?,?,0
O=C1CCCC2=C1C1O[C@](CCCCN3C(=O)c4ccccc4C3=O)(Cc3c1ccc1ccccc31)O2,0,-,-,0
Cc1ccccc1NC(=O)Cc1nc(-c2ccc3ccccc3c2)cs1,0,0,0,0
O=C1/C(=C\c2ccc([N+](=O)[O-])cc2)CCc2ccccc21,25.8,0,0,0
O=C(Nc1ccccc1)c1ccc(-c2ccccc2C(F)(F)F)o1,46,0,?,73
O=C(Nc1ccc2c(c1)CCC2)c1cnc(Cl)c(Cl)c1,67,?,?,103
O=C(CCS(=O)(=O)c1ccccc1)Nc1cccc(-c2nc3ccccc3s2)c1,57,?,?,79
O=C(O)CSc1cnc2ccccc2n1,0,0,0,0
COc1ccccc1CN1CCN(Cc2ccc(Cl)cc2)CC1,0,0,11.2µM,0
CCOc1ccc(Br)cc1S(=O)(=O)Nc1ccc(Cl)c(S(=O)(=O)N(CC)c2ccccc2)c1,0,0,?,0
c1ccc2[nH]c(CCCc3nc4ccccc4[nH]3)nc2c1,0,0,0,0
SMILES,CHX counter,Lassa entry inh,MARV entry inh,Shiga inhibitor
CCOC(=O)[C@@H](C)N1[C@H](C)[C@H](c2ccccc2)Oc2cc(Br)ccc2S1(=O)=O,-,-,4.4µM,-
CC1CCN(c2nc(-c3ccc(C(C)(C)C)cc3)nc3ccccc23)CC1,-,0,-,-
Cc1ccc2nc(-c3ccc(S(=O)(=O)N4CCCCC4)cc3)cn2c1,25.0,0,?,66.2
COc1cccc(NC(=S)NCc2ccc(F)cc2)c1,13.7,0,0,0
Cc1ccc(-n2nc(C)c(/C=N/NC(=O)c3cccnc3)c2Cl)cc1,0,0,0,0
Cc1ccc(OCCN2CCN(C)CC2)c([N+](=O)[O-])c1,0,0,?,0
Cc1ccc(-c2nc(CN(C)C)cc(CN(C)C)c2O)cc1,0,0,0,0
CCOC(=O)/C=C/C(=O)OCC(=O)Nc1ccc([N+](=O)[O-])cc1,17,-,-,0
CCNc1nnc(-c2ccc(C)cc2)o1,42,0,0,107
Cc1ccc(NC(=O)C2CCCN(c3nnc(C)c4c(C)n(-c5ccccc5)nc34)C2)cc1Cl (centres undefined),-,0,-,-
CC(C)Nc1ccc(Nc2ccnc3cc4ccccc4cc23)cc1,0,6.31µM,5.17µM,0
Cc1ccc(/C=C2/NC(=O)N(Cc3ccccc3)C2=O)s1,55,?,0,0
Cc1ccc(C(=O)Nc2ccc3cn[nH]c3c2)cc1S(=O)(=O)N1CCOCC1,21.2,-,-,49.2
CC(=O)NC(CCS(C)(=O)=O)C(=O)Nc1ccc2c(c1)OCO2 (centres undefined),0,-,-,0
COCCn1cnc2c1c(=O)n(CC(=O)c1ccc3c(c1)OCCO3)c(=O)n2Cc1ccccc1,9.7,0,0,0
CCn1c(=O)c2cc(C(=O)N3CCOCC3)sc2c2ccccc21,0,-,-,0
